Results: PubChem BioAssay (NCATS)
“And” between values parts separate entries of the source, which are not always exact repeats. Identical values can stand only once. Results filed as inconclusive are left out. Values without a mark were called inactive. The source made the active and inactive calls. The call rests on the fitted dose curve; in most records, active means well fitted curve in the direction sought with a large enough effect; inconclusive means small, poorly fitted or top-dose-only effect, or another doubt; inactive means no such curve, though single readings can be large; an effect the other way counts as inactive or inconclusive.

Target: Cellular tumor antigen p53 (Homo sapiens) (UniProt P04637)
Assay: Primary qHTS for small molecule compounds that upregulate eGFP-tagged delta133p53alpha (in N-terminal) cells. (AID 2060322);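 further: 0% = DMSO vehicle and 100% = reference activator; nearly all actives have a fitted effect of over 75% in size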
Settings: NCI-H358 eGFP-delta133p53alpha fluorescence, 24 h; activation: hits give high values
In short: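 NCI-H358 cells pre-induced 24 h with 10 ng/ml doxycycline to express N-terminal eGFP-delta133p53alpha, then dosed 24 h at 37C without doxycycline; fixed, Hoechst-stained, GFP intensity by laser scanning cytometry, normalized to DMSO (0%) and 57.5 uM 5-azacytidine (100%).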

Chain of Cellular tumor antigen p53 (Homo sapiens) (P04637 whole entry, looked up): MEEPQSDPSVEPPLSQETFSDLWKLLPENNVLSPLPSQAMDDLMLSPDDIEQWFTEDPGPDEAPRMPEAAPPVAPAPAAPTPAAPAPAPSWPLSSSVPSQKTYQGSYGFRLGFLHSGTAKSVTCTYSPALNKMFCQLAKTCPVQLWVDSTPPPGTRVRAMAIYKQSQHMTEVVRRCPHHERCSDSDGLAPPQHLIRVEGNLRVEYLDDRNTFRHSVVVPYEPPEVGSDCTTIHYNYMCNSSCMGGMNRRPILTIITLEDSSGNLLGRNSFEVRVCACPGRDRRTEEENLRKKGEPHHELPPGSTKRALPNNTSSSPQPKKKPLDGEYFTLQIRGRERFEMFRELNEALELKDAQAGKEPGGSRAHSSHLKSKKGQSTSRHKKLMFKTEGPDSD

Question: Which activation does the source give for `CC1=C(C)C(=O)C(C(CCCCCC(=O)O)c2ccccc2)=C(C)C1=O` (stereo not given) here?
Answer: Its activation is -10.7% and 34%.

Question: Which activation does the source give for `C[C@]12C=CC(=O)C=C1CC[C@@H]1[C@@H]2C(=O)C[C@@]2(C)[C@H]1CC[C@]2(O)C(=O)CO` here?
Answer: Its activation is -20.1% and 2.21%.

Question: For `Cc1ccc(C(=O)Nc2cccc(C(F)(F)F)c2)cc1Nc1nc(-c2cccnc2)nc2c1cnn2C`, which activation is on record?
Answer: Its activation is 9.99%.

Question: With `COc1cc([C@@H]2c3cc4c(cc3[C@H](O)[C@H]3COC(=O)[C@H]23)OCO4)cc(OC)c1OC` as the molecule, how does the activation read?
Answer: Its activation is 24.1%.

Question: With `COc1ccc(-n2c(C)c([N+](=O)[O-])c3ccc(O)cc32)cc1` as the molecule, how does the activation read?
Answer: The activation was -5.31%.

System: not listed separately
Assay: BET inhibitor-based combinations targeting novel dependencies in MECOM-rearranged (r) AML: SET-2 cell line (AID 2202231); further: nearly all actives have a fitted effect of over 35% in size; further: potency means the concentration at half of the fitted maximal effect;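 on viability: plate controls were DMSO treated cells for no effect and wells without cells for full effect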
Settings: SET-2 AML cells viability, CellTiter-Glo luminescence, 48 h; viability: hits give low values, concentration not given here
In short: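 500 cells/well; 11-pt dose curve; 48 h, standard incubator; CellTiter-Glo luminescence after 15 min RT; DMSO/empty-well normalization; AUC plus Z-AUC (mean-centered within each line).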

Question: Which viability does the source give for `COc1cc(NC(=O)c2ccc(-c3ccc(Cl)cc3)o2)cc(OC)c1` here?
Answer: The viability was 110%.

Question: For `Cc1cn([C@@H]2C[C@@H](O)[C@H](CO)O2)c(=O)[nH]c1=O`, which viability is on record?
Answer: Its viability is 103%.

Question: Which viability does the source give for `Nc1nc2c(c(=O)[nH]1)N(C=O)[C@H](CNc1ccc(C(=O)N[C@@H](CCC(=O)O)C(=O)O)cc1)CN2` here?
Answer: Its viability is 115%.

Question: With `OC[C@@H](O)[C@@H](O)[C@H](O)[C@@H](O)CO` as the molecule, how does the viability read?
Answer: The viability was 117%.

Question: Which viability does the source give for `O=C(O)C(O)Cc1ccc(O)c(O)c1` (stereo not given) here?
Answer: The viability was 99.8%.

Question: With `CNC(=O)Nc1ccc(-c2nc(N3CC4CCC(C3)O4)c3cnn(C4CCC5(CC4)OCCO5)c3n2)cc1` as the molecule, how does the Potency read?
Answer: Its Potency is 263 nM (active).

Question: For `Cc1cccc(-c2nn(C(=S)Nc3ccccc3)cc2-c2ccnc3ccccc23)n1`, which viability is on record?
Answer: Its viability is 97.5%.

Question: For `CC(C)(C)COc1ccc(-n2cc(C(=O)O)cn2)cc1C#N`, which viability is on record?
Answer: The viability was 95.2%.

Question: With `C1CCC(C(CC2CCCCN2)C2CCCCC2)CC1` (stereo not given) as the molecule, how does the Potency read?
Answer: The Potency was 11800 nM (active).

Question: For `CC(C)C(C)C=CC(C)C1CCC2C3=CC=C4CC(O)CCC4(C)C3CCC21C` (stereo not given), which viability is on record?
Answer: Its viability is 121%.

Question: With `CO[C@@H]1[C@@H](OC(N)=O)[C@@H](O)[C@H](Oc2ccc3c(O)c(NC(=O)c4ccc(O)c(CC=C(C)C)c4)c(=O)oc3c2C)OC1(C)C` as the molecule, how does the viability read?
Answer: Its viability is 122%.

Question: For `CCN1CCN(CC(=O)Nc2ccc(-c3cccc4c(=O)cc(N5CCOCC5)oc34)c3sc4ccccc4c23)CC1`, which Potency is on record?
Answer: Its Potency is 8110 nM (active).

Question: For `COc1cccc2c1C(=O)c1c(O)c3c(c(O)c1C2=O)C[C@@](O)(C(=O)CO)C[C@@H]3O[C@H]1C[C@H](N)[C@H](O)[C@H](C)O1`, which Potency is on record?
Answer: The Potency was 833 nM (active).

Question: Which viability does the source give for `Cn1cc(C2=C(c3c4n(c5ccccc35)CCC(CN)C4)C(=O)NC2=O)c2ccccc21` (stereo not given) here?
Answer: The viability was 103%.

Question: For `COCCCN1CCC(NC(=O)c2cc(Cl)c(N)c3c2OCC3)CC1`, which viability is on record?
Answer: Its viability is 118%.

Question: For `c1ccc2c(-c3cnn4cc(-c5ccc(N6CCNCC6)cc5)cnc34)ccnc2c1`, which Potency is on record?
Answer: Its Potency is 3320 nM (active).

Question: For `CC(C)(F)C[C@H](N[C@@H](c1ccc(-c2ccc(S(C)(=O)=O)cc2)cc1)C(F)(F)F)C(=O)NC1(C#N)CC1`, which viability is on record?
Answer: Its viability is 104%.

Question: For `CCN(CC)CCCCNc1ncc2cc(-c3cc(OC)cc(OC)c3)c(NC(=O)NC(C)(C)C)nc2n1`, which Potency is on record?
Answer: The Potency was 20900 nM (active).

Question: Which viability does the source give for `CN1C(C(=O)Nc2ccccn2)=C(O)c2sc(Cl)cc2S1(=O)=O` here?
Answer: Its viability is 103%.

Question: With `CS(=O)(=O)OCCCCOS(C)(=O)=O` as the molecule, how does the viability read?
Answer: The viability was 114%.

Question: With `OC(c1cc(C(F)(F)F)nc2c(C(F)(F)F)cccc12)C1CCCCN1` (stereo not given) as the molecule, how does the Potency read?
Answer: Its Potency is 26300 nM (active).

Question: For `Cc1ccc(O)c(C(CCN(C(C)C)C(C)C)c2ccccc2)c1` (stereo not given), which viability is on record?
Answer: The viability was 117%.

Question: With `COc1cc(OC)c(C(=O)CCCN2CCCC2)c(OC)c1` as the molecule, how does the viability read?
Answer: The viability was 98%.

Question: For `S=c1nc[nH]c2nc[nH]c12`, which Potency is on record?
Answer: The Potency was 2630 nM (active).

Question: For `CC#CCn1c(N2CCC[C@@H](N)C2)nc2c1c(=O)n(Cc1nc(C)c3ccccc3n1)c(=O)n2C`, which viability is on record?
Answer: The viability was 113%.

Question: Which Potency does the source give for `CN[C@@H]1CN(c2ccc3c(=O)c(C(=O)O)cn(-c4nccs4)c3n2)C[C@@H]1OC` here?
Answer: The Potency was 3230 nM (active).

Question: For `O=C1NC(O)CCN1[C@@H]1O[C@H](CO)[C@H](O)[C@H]1O` (stereo not given in full), which viability is on record?
Answer: The viability was 115%.

Question: For `CC[C@@H]1C(=O)N(C)c2cnc(Nc3ccc(C(=O)NC4CCN(C)CC4)cc3OC)nc2N1C1CCCC1`, which Potency is on record?
Answer: Its Potency is 468 nM (active).

Question: For `O=C(Nc1cc(Cl)cc2c1[nH]c1cnccc12)c1cccnc1`, which viability is on record?
Answer: The viability was 102%.

Question: With `C[C@](Cc1c[nH]c2ccccc12)(NC(=O)OC1C2CC3CC(C2)CC1C3)C(=O)NC[C@H](NC(=O)CCC(=O)O)c1ccccc1` (stereo not given in full) as the molecule, how does the viability read?
Answer: The viability was 110%.

Question: Which viability does the source give for `O=C(O)[C@@H](c1ccc(OCc2ccc3ccccc3n2)cc1)C1CCCC1` here?
Answer: Its viability is 99.7%.

Question: With `COc1ccc(C=Cc2cc(OC)c(OC)c(OC)c2)cc1NC(=O)[C@H](N)CO` as the molecule, how does the Potency read?
Answer: The Potency was 263 nM (active).

Question: With `C[C@@H](CN1CC(=O)NC(=O)C1)N1CC(=O)NC(=O)C1` as the molecule, how does the viability read?
Answer: Its viability is 92.4%.

Question: For `C[C@@H](Oc1cc(-n2cnc3ccc(CN4CCN(C)CC4)cc32)sc1C(N)=O)c1ccccc1C(F)(F)F`, which Potency is on record?
Answer: Its Potency is 105 nM (active).

Question: Which viability does the source give for `C[C@@H]1C[C@H]2[C@@H]3CCC4=CC(=O)C=C[C@]4(C)[C@@]3(F)[C@@H](O)C[C@]2(C)[C@@]1(O)C(=O)CO` here?
Answer: The viability was 112%.

Question: Which viability does the source give for `CC1=C(C)C(=O)C(C(CCCCCC(=O)O)c2ccccc2)=C(C)C1=O` (stereo not given) here?
Answer: Its viability is 93.3%.

Question: With `C[C@]12C=CC(=O)C=C1CC[C@@H]1[C@@H]2C(=O)C[C@@]2(C)[C@H]1CC[C@]2(O)C(=O)CO` as the molecule, how does the viability read?
Answer: Its viability is 109%.

Question: With `Cc1ccc(C(=O)Nc2cccc(C(F)(F)F)c2)cc1Nc1nc(-c2cccnc2)nc2c1cnn2C` as the molecule, how does the Potency read?
Answer: Its Potency is 20900 nM (active).

Question: Which Potency does the source give for `COc1cc([C@@H]2c3cc4c(cc3[C@H](O)[C@H]3COC(=O)[C@H]23)OCO4)cc(OC)c1OC` here?
Answer: Its Potency is 37.2 nM (active).

Question: For `COc1ccc(-n2c(C)c([N+](=O)[O-])c3ccc(O)cc32)cc1`, which viability is on record?
Answer: Its viability is 107%.
